From PubChem BioAssay AID1159580 (chemical genetic matrix, 2015)
In all, about 5,500 compounds went through this assay and about 2,000 (36%) were called active. Inconclusive results (about 18%) are left out. Cut-off read from the data, not from the text of the source: active = normalized growth mostly below about 0.91 (no sharp cut-off); inconclusive = no clear call, values can overlap the other calls; inactive = mostly above about 0.92. The list shows a part of the results.

Assay: chemical genetic growth profiling, strain panel (AID 1159580);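 note: tested at 20 µM; growth read once vehicle control cultures reached saturation at 30 °C; 1 = growth at the plate median or of vehicle wells; lower values mean less growth of the strain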
Details: S. cerevisiae deletion strains, growth OD
[1] = locus YAL040C, strain CLN3, hits give low values
[2] = locus YDR363W, strain ESC2, hits give low values
[3] = locus YER002W, strain NOP16, hits give low values
[4] = locus YNL175C, strain NOP13, hits give low values
[5] = locus YNL197C, strain WHI3, hits give low values
[6] = locus YNL224C, strain SQS1, hits give low values
[7] = locus YOR083W, strain WHI5 (second series), hits give low values

Measured: normalized growth

N.N.O=C(O)C1(C(=O)O)CCC1.[Pt+2]
inactive: [1] 0.986 | locus YCL061C, strain MRC1 (second series), hits give low values 1 | locus YDR150W, strain NUM1, hits give low values 1 | [2] 0.988 | [3] 1.02 | locus YMR307W, strain GAS1, hits give low values 0.984 | [4] 0.998 | [5] 1.04 | [6] 1 | [7] 0.995 | locus YPL055C, strain LGE1, hits give low values 0.998

NC1(C(=O)O)CCCCC1
inactive: [1] 0.993 | [2] 0.98 | [3] 1.01 | locus YJR075W, strain HOC1, hits give low values 0.992 | locus YMR263W, strain SAP30, hits give low values 0.995 | locus YNL153C, strain GIM3, hits give low values 0.982 | [4] 1.01 | [5] 0.992 | [6] 0.98 | [7] 0.981
